Results filed as inconclusive are left out. Active and inactive are the calls of the source. Unless noted, calls come from the whole dose curve; as a rule, active = well fitted curve in the direction sought with a large enough effect in the repeat runs; inconclusive = weak or mixed curves; inactive = no such curve, though single readings can be large; an effect the other way counts as inactive or inconclusive.
Tests used:
[1] = A CellTox Green Cytotoxicity Assay to monitor cytotoxicity in HepG2 cells - 8 hour (AID 1224890); note: nearly all actives have a fitted effect of over 45% in size
Summary of the method: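 HepG2 cells were seeded together with the CellTox Green dye at 600 cells/well, left 5 h at 37 C/5% CO2, then given compounds in DMSO. Fluorescence from dye bound to dead-cell DNA was read repeatedly over 40 h of treatment at 37 C.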

[2] = qHTS assay to identify small molecule antagonists of the estrogen receptor alpha (ER-alpha) signaling pathway using the BG1 cell line in the presence of 0.1 nM 17-beta-estradiol - cell viability counter screen (AID 1259241); note: nearly all actives have a fitted effect of over 40% in size
Summary of the method: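 Cells were plated and left 24 hr, compounds in DMSO were pinned in, 17beta-estradiol was added to 0.1 nM final, and after 22 hr CellTiter-Fluor reagent was added for 30 min before fluorescence was read.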

[3] = qHTS assay to identify small molecule antagonists of the androgen receptor (AR) signaling pathway using the MDA cell line in the presence of 0.5 nM R1881 - cell viability counter screen (AID 1259242); note: nearly all actives have a fitted effect of over 45% in size
Summary of the method: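 MDA-kb2 cells (human breast carcinoma, stably carrying MMTV-luciferase reporter) were exposed to compounds with 0.5 nM R1881 (final) for 16 hr at 37C, 0% CO2; viability then read as live-cell protease fluorescence (CellTiter-Fluor, 30 min) in the same wells.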

[4] = qHTS assay to identify small molecule HDAC inhibitors (AID 1259364); note: top concentration of the series differs between compounds; nearly all actives have a fitted effect of over 45% in size
Summary of the method: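 Wild-type HCT-116 cells were plated overnight, exposed to compounds for 2 h at 37 °C, then given HDAC-Glo class I/II luminogenic reagent for 30 min at room temperature before luminescence was read.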

[5] = qHTS assay to identify small molecule HDAC inhibitors - cell viability counter screen (AID 1259365); note: series mostly up to about 92 µM; nearly all actives have a fitted effect of over 50% in size
Summary of the method: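 Counter screen in wild-type HCT-116 cells: compounds dissolved in DMSO are pin-transferred onto overnight-plated cells and left 2hr at 37C. ATP-based CellTiter-Glo luminescence then measures viable cells.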

[6] = qHTS assay to identify small molecule agonists of the sonic hedgehog signaling (Shh) pathway - cell viability counter screen (AID 1259366); note: nearly all actives have a fitted effect of over 50% in size
Summary of the method: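 Cells are plated at 2,000 per well and left 4hr at 37C, 5% CO2 before compound addition. After 23hr of treatment, CellTiter-Fluor reagent is added for 1hr at 37C and fluorescence is measured.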

[7] = qHTS assay to identify small molecule antagonists of the sonic hedgehog signaling (Shh) pathway - cell viability counter screen (AID 1259367); note: nearly all actives have a fitted effect of over 55% in size
Summary of the method: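 NIH/3T3-derived Gli1-Luc reporter cells, 2,000/well, plated 4 hr before compound addition, then stimulated with conditioned medium for 24 hr at 37C. Viability measured in the same wells by CellTiter-Fluor fluorescence, reagent added at 23 hr for 1 hr.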

[8] = qHTS assay to identify small molecule agonists of the sonic hedgehog signaling (Shh) pathway (AID 1259368; calls by dose curve; note: series mostly up to about 92 µM; nearly all actives have a fitted effect of over 15% in size)
Summary of the method: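 NIH/3T3-derived 3T3Gli1-Luc cells carrying a stably integrated Gli1 response element–firefly luciferase reporter were plated, left 4 hr at 37 C, then given compounds in DMSO for 24 hr. Luminescence was read 30 min after adding luciferase reagent.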

[9] = qHTS assay to identify small molecule antagonists of the sonic hedgehog signaling (Shh) pathway (AID 1259369; calls by dose curve; note: nearly all actives have a fitted effect of over 45% in size; note: potency is the fitted concentration of half-maximal effect)
Summary of the method: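 NIH/3T3-derived 3T3Gli1-Luc cells with stably integrated Gli1-Luc reporter were preincubated 4hr at 37 C, then given compounds in DMSO plus Shh conditioned medium and incubated 24hr. Firefly luciferase luminescence read after 30min reagent at room temperature.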

[10] = biological target: Estrogen receptor beta (Homo sapiens) (UniProt Q92731); assay: qHTS assay to identify small molecule agonists of the estrogen receptor beta (ER-beta) signaling pathway (AID 1259377; active = well fitted activation curve with a large enough effect in the signal ratio in the repeat runs, not every such curve was filed as active; the % refers to the signal ratio)
Summary of the method: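 Agonist mode cell assay in GripTite HEK293T cells expressing an ER-beta fusion that drives beta-lactamase from an Upstream Activator Sequence; 16 hr compound exposure at 37C, then 2 h LiveBLAzer B/G FRET substrate at room temperature, fluorescence read-out.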

[11] = biological target: Estrogen receptor beta (Homo sapiens) (UniProt Q92731); assay: qHTS assay to identify small molecule antagonists of the estrogen receptor beta (ER-beta) signaling pathway (AID 1259378; active = well fitted inhibition curve with a large enough effect in the signal ratio in the repeat runs, not every such curve was filed as active; the % refers to the signal ratio)
Summary of the method: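 ER-beta-UAS-bla HEK293T cells in 2% charcoal-stripped FBS medium treated with compound plus 1nM final 17-beta-estradiol for 16 hr at 37C. Beta-lactamase reporter read by FRET substrate fluorescence after 2 hours at room temperature.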

[12] = qHTS assay to identify small molecule agonists of the androgen receptor (AR) signaling pathway in the presence of an antagonist - cell viability counter screen (AID 1259379); note: series mostly up to about 92 µM; nearly all actives have a fitted effect of over 25% in size
Summary of the method: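 MDA-kb2 human breast carcinoma cells (stable MMTV-luciferase, AR/GR responsive) were seeded 3,000 cells/well, pre-incubated 5 hr at 37C without CO2, then given 3.0uM nilutamide and compounds at 15 concentrations for 16 hr. Viability was read by CellTiter-Fluor fluorescence.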

[13] = qHTS assay to identify small molecule agonists of the estrogen receptor beta (ER-beta) signaling pathway - cell viability counter screen (AID 1259380); note: nearly all actives have a fitted effect of over 30% in size
Summary of the method: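 ER-beta-UAS-bla HEK293T cells in medium with 2% charcoal-stripped FBS were preincubated 6 hr at 37C, dosed with compound in DMSO for 16 hr, then after the bla read, CellTiter-Glo was added for 30 min at room temperature; luminescence recorded.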

[14] = qHTS assay to identify small molecule antagonists of the estrogen receptor beta (ER-beta) signaling pathway - cell viability counter screen (AID 1259382); note: series mostly up to about 92 µM; nearly all actives have a fitted effect of over 55% in size
Summary of the method: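 ER-beta-UAS-bla HEK293T cells (2,000/well, 2% charcoal-stripped FBS) were pre-incubated 6 hr at 37C, then given compound plus 1nM final 17-beta-estradiol for 16 hr. Viability was read in the same wells by CellTiter-Glo luminescence after 30 min at room temperature.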

[15] = qHTS assay to identify small molecule agonists or antagonists of the thyroid stimulating hormone receptor (TSHR) signaling pathway - wild type cell line counter screen (AID 1259384; calls by dose curve)
Summary of the method: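 Wild-type Hek293 cells, 800/well, 18 h at 37C, then compound with Ro20-1724 for 30 min RT. cAMP by HTRF (cAMP-d2/anti-cAMP cryptate), 1 h RT, fluorescence read. 15 concentrations, triplicates.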

[16] = qHTS assay to identify small molecule phospholipidosis (PLD) inducers (AID 1259344; active = well fitted curve in the direction sought with a large enough effect; an effect the other way counts as inactive or inconclusive)
Summary of the method: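 HepG2 cells, 900/well, treated with compound plus LipidTOX Red for 24 h at 37 C; amiodarone positive and DMSO negative controls. Fixed with paraformaldehyde/Hoechst, then high-content imaging scored LipidTOX pit count and integrated intensity per well and per cell.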

[17] = biological target: Estrogen receptor (Homo sapiens) (UniProt P03372); assay: qHTS assay to identify small molecule antagonists of the estrogen receptor alpha (ER-alpha) signaling pathway using the BG1 cell line in the presence of 0.1 nM 17-beta-estradiol (AID 1259244); note: nearly all actives have a fitted effect of over 50% in size
Summary of the method: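 VM7Luc4E2 cells (endogenous full-length ER-alpha, stable 4xERE-luciferase) were grown 5 days in phenol red-free medium with charcoal-stripped FBS, then exposed 22 h at 37C to compounds plus 0.1 nM (final) 17beta-estradiol; ONE-Glo luminescence read-out.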

[18] = biological target: Estrogen receptor (Homo sapiens) (UniProt P03372); assay: qHTS assay to identify small molecule agonists of the estrogen receptor alpha (ER-alpha) signaling pathway in the presence of an antagonist (AID 1259383; calls by dose curve; note: nearly all actives have a fitted effect of over 15% in size; note: potency is the fitted concentration of half-maximal effect; for activation: top concentration of the series differs between compounds)
Summary of the method: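 VM7Luc4E2 cells (endogenous full-length ER-alpha, 4×ERE-luciferase) were precultured 5 days in phenol red-free medium with 10% charcoal-stripped FBS, given 10.0nM ICI-182,780 (final), then treated with compounds at 15 concentrations for 22hr at 37C; luminescence read with ONE-Glo.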

Measured: Potency

Estrogen receptor (Homo sapiens), sequence (P03372 whole entry, looked up): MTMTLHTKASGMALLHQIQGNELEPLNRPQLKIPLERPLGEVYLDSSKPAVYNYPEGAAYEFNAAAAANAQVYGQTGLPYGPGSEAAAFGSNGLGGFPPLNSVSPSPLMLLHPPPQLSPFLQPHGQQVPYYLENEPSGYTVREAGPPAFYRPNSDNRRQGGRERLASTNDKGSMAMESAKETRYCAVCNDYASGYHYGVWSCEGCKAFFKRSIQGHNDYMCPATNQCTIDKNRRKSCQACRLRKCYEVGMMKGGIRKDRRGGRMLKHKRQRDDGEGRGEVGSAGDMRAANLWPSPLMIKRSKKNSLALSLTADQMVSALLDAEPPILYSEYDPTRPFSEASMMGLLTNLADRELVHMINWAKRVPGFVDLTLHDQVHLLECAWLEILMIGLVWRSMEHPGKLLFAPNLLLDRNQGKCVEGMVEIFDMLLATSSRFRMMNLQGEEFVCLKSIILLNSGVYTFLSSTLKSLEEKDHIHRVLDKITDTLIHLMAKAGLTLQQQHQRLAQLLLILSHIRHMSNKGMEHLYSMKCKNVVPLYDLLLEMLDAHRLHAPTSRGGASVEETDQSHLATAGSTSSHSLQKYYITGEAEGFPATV
Estrogen receptor beta (Homo sapiens), sequence (Q92731 whole entry, looked up, the tested form may be a part): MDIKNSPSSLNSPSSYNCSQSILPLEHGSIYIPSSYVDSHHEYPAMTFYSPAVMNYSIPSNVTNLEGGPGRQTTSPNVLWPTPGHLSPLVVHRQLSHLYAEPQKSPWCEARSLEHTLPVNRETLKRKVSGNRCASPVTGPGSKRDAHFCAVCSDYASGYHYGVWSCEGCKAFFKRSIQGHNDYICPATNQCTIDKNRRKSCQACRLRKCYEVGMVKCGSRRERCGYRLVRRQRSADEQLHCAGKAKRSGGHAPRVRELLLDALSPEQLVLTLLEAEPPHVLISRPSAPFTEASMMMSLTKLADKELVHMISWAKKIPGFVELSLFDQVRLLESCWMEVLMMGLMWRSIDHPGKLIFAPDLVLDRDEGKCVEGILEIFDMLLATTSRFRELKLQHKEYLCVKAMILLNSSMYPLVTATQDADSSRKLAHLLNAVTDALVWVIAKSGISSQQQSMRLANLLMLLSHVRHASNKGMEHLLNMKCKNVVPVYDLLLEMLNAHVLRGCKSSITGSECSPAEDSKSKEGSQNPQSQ

C=C(C)C(=O)OCCCCCCCCCCOC(=O)C(=C)C
inactive: [1] | [2] | [3] | [4] | [5] | [6] | [7] | [8] | [9] | [10] | [11] | [12] | [13] | [14] | [15]

CCCCCCCCNC
inactive: [1] | [2] | [3] | [4] | [5] | [6] | [7] | [8] | [9] | [10] | [11] | [12] | [13] | [14] | [15]

Nc1nc(Cl)nc2c1ncn2[C@H]1C[C@H](O)[C@@H](CO)O1
inactive: [1] | [2] | [3] | [16] | [4] | [5] | [6] | [7] | [8] | [12] | [13] | [14]
active: [9] 383 nM

O=C(Cl)c1ccc(F)c(Cl)c1
active: [18] 864 nM
inactive: [1] | [2] | [3] | [17] | [4] | [5] | [6] | [8] | [9] | [12] | [13] | [14] | [15]

Cc1ccccc1CCO
inactive: [1] | [2] | [3] | [17] | [4] | [5] | [6] | [7] | [8] | [10] | [11] | [12] | [13] | [14] | [18] | [15]

Cc1ccc(NC=O)c(C)c1
inactive: [1] | [2] | [3] | [17] | [4] | [5] | [6] | [7] | [8] | [9] | [13] | [14] | [18] | [15]

Cc1c(Cl)cccc1[N+](=O)[O-]
inactive: [1] | [2] | [3] | [4] | [5] | [6] | [7] | [8] | [9] | [10] | [11] | [12] | [13] | [14]
